Compound activity as filed in PubChem BioAssay.
B2AR arrestin: qHTS assay of beta-arrestin-biased ligands of beta2-adrenergic receptor | Beta-2 adrenergic receptor (Homo sapiens), P07550 | beta-arrestin recruitment to beta2AR, cell-based reporter | Potency, µM (series often up to 46.1 µM), without a hit: at the highest dose activation, most hits filed as activators | 330,000 compounds, 0.02% hits | AID 492947, 2010; active = well fitted activation curve with a large enough effect; inconclusive = small, poorly fitted or top-dose-only effect;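 note: potency is the fitted concentration of half-maximal effect; 0% = DMSO controls and full agonism = EC100 isoproterenol or metaproterenol; nearly all actives have a fitted effect of over 65% in size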
D2 ag-1: HTS Assay for Allosteric Agonists of the Human D2 Dopamine Receptor: Primary Screen for Agonists | HEK293 T-REx D2 cells, calcium flux agonist mode | activation, % at 2 µM | 340,000 compounds, 0.53% hits | AID 485358, 2010;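 active = activation over 3 SD above normal in the single-dose calcium agonist read, cut at about 30% in these data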; note: 0% is about no effect
Target sequence (P14416 whole entry, looked up): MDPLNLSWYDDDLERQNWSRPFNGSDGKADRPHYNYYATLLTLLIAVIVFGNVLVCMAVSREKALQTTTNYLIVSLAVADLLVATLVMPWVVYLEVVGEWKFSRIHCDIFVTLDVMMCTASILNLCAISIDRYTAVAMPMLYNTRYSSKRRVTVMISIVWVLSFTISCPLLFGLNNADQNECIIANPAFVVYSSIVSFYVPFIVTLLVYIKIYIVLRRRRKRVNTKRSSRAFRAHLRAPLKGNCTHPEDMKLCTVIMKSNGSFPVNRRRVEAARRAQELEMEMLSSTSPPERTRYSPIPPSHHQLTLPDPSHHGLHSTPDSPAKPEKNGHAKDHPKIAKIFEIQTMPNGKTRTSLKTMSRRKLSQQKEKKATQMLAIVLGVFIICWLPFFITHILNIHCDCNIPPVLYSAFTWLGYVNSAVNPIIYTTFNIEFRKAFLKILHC
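Calcium-flux readout, 1 cycle/sec over 180 s following compound pin transfer, in inducible HEK293 Trex D2 cells (force-coupled); dopamine controls included. Positive calcium responses during this window marked compounds as potential agonists.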
D2 PAM-1: Beta-Arrestin HTS for Positive Allosteric Modulators of the Human D2 Dopamine Receptor: Potentiators; D(2) dopamine receptor (Homo sapiens), P14416; DiscoveRx D2 beta-arrestin cells, luminescence, 90 min; 100% = 57 uM dopamine signal; potentiation, % (test concentration not listed); 360,000 compounds, 0.23% hits; AID 624464, 2012; in the data active = potentiation above about 50%; inconclusive = mostly about 30% to 49%
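PathHunter beta-arrestin assay in DiscoveRx D2 cells. Compounds were added with an EC20 of dopamine (50 nM final) for 90 min at 37 deg C. Luminescence was read 1 h after detection reagent, with 57 uM dopamine as the EC100 control.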
D2 PAM-2: HTS Assay for Positive Allosteric Modulators of the Human D2 Dopamine Receptor: Primary Screen for Potentiators; D(2) dopamine receptor (Homo sapiens), P14416; HEK293 T-REx D2, calcium flux, EC20 dopamine potentiation; potentiation, % at 10 µM; 340,000 compounds, 0.34% hits; AID 485347, 2010;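 active = potentiation over 3 SD above the plate norm, cut at about 30% in these data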; note: 0% is about no effect
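Tetracycline-induced Hek293 Trex D2 cells, force-coupled to calcium, loaded with no-wash calcium dye. Compound added with 180 s kinetic read for agonism, then EC20 dopamine and a further 180 s read for potentiation.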
D2 ag-2: Beta-Arrestin HTS for Positive Allosteric Modulators of the Human D2 Dopamine Receptor: Agonists; D(2) dopamine receptor (Homo sapiens), P14416; DiscoveRx PathHunter D2 beta-arrestin, luminescence, 90 min; 100% = 57 uM dopamine signal; activation, % (test concentration not listed); 360,000 compounds, 0.084% hits; in the data active = activation above about 40%; inconclusive = between about 15% and that limit
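DiscoveRx PathHunter D2 beta-arrestin cells (2,100/well) attached overnight, then compound-stimulated 90 min at 37 C in HBSS/10 mM HEPES/0.1% Tween-20 buffer; beta-galactosidase complementation read by luminescence after 1 h at ambient temperature. Dopamine 57 uM final (EC100) as control.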
D2 antag: HTS Assay for Allosteric Antagonists of the Human D2 Dopamine Receptor: Primary Screen for Antagonists; inhibition, % at 10 µM; 340,000 compounds, 2% hits; D(2) dopamine receptor (Homo sapiens), P14416; AID 485344, 2010; HEK293 TREx D2 cells, calcium flux, dopamine EC80; in the data active = inhibition above about 30%; inactive = below that, where a call was filed; note: 0% is about no effect
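Dopamine at EC80 is the agonist stimulus; test compounds precede it by 180 s. Calcium flux read kinetically in a force-coupled, inducible HEK293 T-REx D2 cell line.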
* marks the source's active call; other numbers are inactive results; u = inconclusive; x = not tested or not shown. This is a sample that favours compounds with a hit; in the whole collection about 2.4% have one here.

SMILES | B2AR arrestin | D2 ag-1 | D2 PAM-1 | D2 PAM-2 | D2 ag-2 | D2 antag
O=c1cc(N2CCCC2)[nH]c(=O)n1-c1ccc(Cl)cc1 | u | 0 | -5 | -5 | -6 | 1
O=C(NC1(C(F)(F)F)NC(=O)N(Cc2cccnc2)C1=O)c1ccc(F)cc1 (stereo not drawn) | 0% | -1 | -4 | 39* | 2 | 6
Cn1c(CCN2CCCCC2)nc2cc(NS(=O)(=O)c3ccc(F)cc3)ccc21 | 0% | 1 | -46 | -18 | -4 | 32*
COc1ccc(CNC(=O)c2cc(-c3ccc(C)c(C)c3)n[nH]2)cc1 | x | -1 | x | -7 | x | x
COCCNC(=S)N(CCc1c(C)[nH]c2ccc(F)cc12)Cc1cccs1 | -1% | 2 | -12 | -1 | -1 | 30*
COc1cccc(CNc2ccc([N+](=O)[O-])cc2C)c1 | 0% | -1 | -28 | 0 | -4 | -7
O=C1NCCN1c1ncc([N+](=O)[O-])s1 | 0% | 59* | 15 | -10 | 4 | 54*
CC1=Nc2cccc3cccc(c23)N1 | 2% | 0 | 56* | 14 | 7 | -1
Cc1ccc(C(=O)COC(=O)CSc2cccc3cccnc23)c(C)c1 | x | x | 57* | x | -5 | x
CC(C)(C)OC(=O)N1CCCC1C(=O)NC(Cc1ccccc1)C(=O)O (stereo not drawn) | 0% | 2 | 1 | 8 | -3 | 32*
O=C(O)c1ccccc1NC1CCCCC1NS(=O)(=O)c1ccccc1 (stereo not drawn) | 0% | 0 | -4 | 24 | -1 | -16
COc1ccc(-c2cc(C(=O)Nc3cc(C(F)(F)F)ccc3Cl)no2)cc1 | x | 1 | x | -5 | x | x
Cc1ccc(C2=CC(=O)C[C@H](c3ccc(Cl)cc3)C2)cc1 | 0% | 1 | -14 | 8 | -6 | -2
CC(C)c1ccc(-c2nnn(CCC(=O)O)n2)cc1 | 0% | -1 | 81* | 1 | u | 23
CCOc1cc(C(=O)NCCN2CCOCC2)cc(OCC)c1OCC | 0% | -2 | -13 | 42* | -3 | 18
CCc1nnc(NC(=O)C(C)N2C(=O)C3C4C=CC(C4)C3C2=O)s1 (stereo not drawn) | 0% | 1 | -4 | -10 | -2 | 33*
CC(C)c1ccc(C2CC(=O)Nc3cc4c(cc32)OCCO4)cc1 (stereo not drawn) | x | 3 | x | 10 | x | x
CC(=O)Oc1c(Br)cc(N(C(C)=O)S(=O)(=O)c2ccccc2)c2ccccc12 | 5% | -3 | -1 | 11 | u | 33*
COc1ccc(NS(=O)(=O)c2cccc(C(=O)NNC(=O)c3cc(S(N)(=O)=O)ccc3OC)c2)cc1 | 0% | 0 | 2 | -6 | -3 | -17
COCCN(Cc1ccc(OC)cc1)c1c(C)nc2ccc(C(=O)NCCc3c[nH]c4ccccc34)cn12 | x | x | -9 | x | -4 | x
COc1ccccc1C(=O)N1CCC(N2CCN(c3ccccc3OC)CC2)CC1 | 0% | 9 | -21 | -28 | 0 | 38*
Fc1ccc(-n2c(-c3cccs3)nc3nc4ccccc4nc32)cc1 | 0% | 0 | -6 | 6 | -5 | -2
Cc1ccc2c(c1)N(CC(=O)NCCc1c[nH]c3ccccc13)C(=O)CO2 | 0% | 1 | -2 | 60* | -1 | 12
CCCCNC(=S)N(C)/N=C/c1ccc(F)cc1 | -2% | -2 | -21 | 7 | -1 | 91*
Cc1ccc(SCC(=O)OCC(=O)N(CCC#N)c2ccccc2)cc1 | 0% | 0 | 5 | 7 | -6 | 33*
SMILES | B2AR arrestin | D2 ag-1 | D2 PAM-1 | D2 PAM-2 | D2 ag-2 | D2 antag
CSc1ccc(S(=O)(=O)N2CCC(C(=O)NCC3CCCO3)CC2)cc1 (stereo not drawn) | 0% | 0 | -11 | 33* | -2 | 8
CC(C)COc1ccc(C(=O)Nc2ccc(N3CCOCC3)cc2N2CCOCC2)cc1 | -1% | -1 | -6 | 6 | -4 | -18
O=C1c2ccncc2C(=O)N1c1cccc(Cl)c1 | 0% | 0 | -7 | -3 | -1 | 5
NC(=O)c1cc[n+](Cc2ccc([N+](=O)[O-])cc2)cc1 | -1% | 2 | 0 | 11 | 1 | 39*
Cn1cc(Cl)c(C(=O)N/N=C/c2ccc(OS(=O)(=O)c3ccccc3)cc2)n1 | 0% | 0 | -3 | 40* | 0 | 0
Nc1ccc(S(=O)(=O)N2CCCc3ccccc32)cc1 | 0% | 0 | -8 | -2 | -6 | -15
CCN(CC)C(=O)C(C)OC(=O)c1ccc(O)cc1 (stereo not drawn) | 0% | 0 | 3 | 12 | 1 | 30*
COc1cccc(C(=O)NCCCNC(=O)c2cccnc2)c1 | -1% | -1 | -1 | -25 | -4 | 39*
CN(C)C(=S)NC(=NCc1ccc([N+](=O)[O-])cc1)c1ccccc1 | 0% | 1 | -16 | 18 | 0 | -11
c1ccc(CC2=NCCN2)cc1 | -1% | -2 | -11 | -3 | -3 | -25
Cc1ccc(N2C(=O)C3C(C2=O)C(C(=O)c2ccc(Cl)cc2)N2CCCC32)cc1 (stereo not drawn) | 0% | 3 | -14 | 18 | -3 | 33*
COC(=O)CNC(=O)CSc1nc2c(sc(=S)n2-c2ccccc2)c(=O)[nH]1 | 0% | 1 | -5 | -15 | 4 | 44*
COC(=O)c1ccsc1NC(=O)CSc1nnnn1-c1ccccc1SC | 0% | 0 | -4 | 37* | 1 | -1
O=C(NC1(C(F)(F)F)NC(=O)N(Cc2cccnc2)C1=O)c1ccncc1 (stereo not drawn) | 0% | 1 | 8 | 6 | -2 | 25
CC(CNC(=O)c1ccc(CSc2nc3ccncc3n2Cc2ccc(F)cc2)cc1)c1ccccc1 (stereo not drawn) | x | 1 | x | 1 | x | x
COc1ccccc1CNC(=O)CCNS(=O)(=O)c1ccc2c(c1)oc(=O)n2C | 0% | -3 | -6 | -19 | 0 | 67*
COCCCn1c(=O)c2sccc2n(Cc2cccc(C)c2)c1=O | 0% | -1 | 7 | 5 | 5 | 41*
COc1ccccc1N1CCN(CC(O)c2c(C)[nH]c3ccccc23)CC1 (stereo not drawn) | 0% | 0 | -33 | -13 | -4 | 65*
CCOC(=O)CSc1nc(C)cc(Oc2ccc(=O)n(C)n2)n1 | -1% | 0 | -4 | -1 | 0 | 36*
